These results are taken from PubChem BioAssay (NCI).

Among the test systems are SK-MEL-2 melanoma; EKVX NSCLC; SN12C renal; UO-31 renal; TK-10 renal; ACHN renal; CAKI-1 renal; A498 renal; CCRF-CEM leukemia; MOLT-4 leukemia.
Common to all, as to assay: NCI-60 one-dose screen, 48 h (100 = growth as untreated, 0 = no growth, -100 = all killed)
Holding throughout (settings): 10 µM unless noted

This is part of a sample that, as a whole, favours compounds with a hit. Of some 83,000 tested, about 20% had one in any assay.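 Activity criterion: percent growth below 10, measured after cells in 96-well plates were exposed to a single compound concentration for 48 hours.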 Values without a mark were called inactive. Activity calls are given as the source filed them.

`O=C1Nc2ccc(Br)cc2/C1=N/c1n[nH]c(=S)s1`: the growth in the assay on SK-MEL-2 melanoma is 105%; in the assay with EKVX NSCLC, 100%; with SN12C renal, 96.6%; in the assay with UO-31 renal it was 86.4%; in the assay on TK-10 renal it was 104%; with ACHN renal, 96.3%. In addition, the growth was 74.6% with CAKI-1 renal, 92.4% with A498 renal, 104% in the assay on CCRF-CEM leukemia and 100% in the assay with MOLT-4 leukemia.
In the case of `COc1ccc(/C=C2\C(=O)N=C3N2NC(c2cc(Br)ccc2O)C=C(C)N3c2ccccc2)cc1` (stereo not given), the growth in the assay on SK-MEL-2 melanoma was 104%; with EKVX NSCLC, 105%; with SN12C renal, 97.6%; in the assay on UO-31 renal it was 81.6%; with TK-10 renal, 118%; in the assay on ACHN renal, 99%. Moreover, the growth with CAKI-1 renal was 96.5%; in the assay on A498 renal, 94.1%; in the assay with CCRF-CEM leukemia, 99.8%; in the assay on MOLT-4 leukemia, 97.4%.
Consider `CN(Cc1ccc(C(F)(F)F)cc1)CC(O)C(=O)Nc1ccc(Cl)cc1` (stereo not given), for which the growth with SK-MEL-2 melanoma was -48.1% (active); in the assay on EKVX NSCLC, 12.6%; with SN12C renal, -67.6% (active); in the assay on UO-31 renal, 12.6%; in the assay on TK-10 renal, 24.3%; with ACHN renal, -3.15% (active). Also, the growth in the assay on CAKI-1 renal was -59.6% (active); in the assay with A498 renal it was -4.42% (active); with CCRF-CEM leukemia it was -27.4% (active); with MOLT-4 leukemia, -20.9% (active).
Consider `Cc1noc(C)c1C(=O)OCc1coc2ccccc2c1=O`, for which the growth in the assay with SK-MEL-2 melanoma is 81.4%; in the assay with EKVX NSCLC, 86.9%; in the assay with SN12C renal, 65.4%; with UO-31 renal it was 48.7%; with TK-10 renal, 71.4%; in the assay with ACHN renal, 78.3%. Moreover, the growth in the assay on CAKI-1 renal was 45.3%; in the assay with A498 renal, 104%; with CCRF-CEM leukemia it was 24.2%; in the assay on MOLT-4 leukemia, 62.8%.
In the case of `C=C1C(=O)O[C@H]2[C@H]1CC/C(COC(=O)NCc1cc[nH]c1)=C\CC[C@@]1(C)O[C@@H]21`, the growth is 70.5% in the assay with SK-MEL-2 melanoma; 61.7% in the assay with EKVX NSCLC; 33.6% in the assay with SN12C renal; 58.3% with UO-31 renal; 44.1% in the assay on TK-10 renal; 45.3% in the assay with ACHN renal. The growth in the assay on CAKI-1 renal is 39.1%; with A498 renal, 104%; with CCRF-CEM leukemia, -15.9% (active); in the assay with MOLT-4 leukemia, 18.6%.
As for `CCOC(=O)C1=NN(c2ccccc2)C(=O)/C1=C\N1C(=O)CC(=O)NC1=S`, the growth in the assay on SK-MEL-2 melanoma was 98%; in the assay with EKVX NSCLC, 103%; with SN12C renal, 95.6%; with UO-31 renal, 77.4%; in the assay with TK-10 renal, 96%; with ACHN renal, 101%. In addition, the growth is 41.2% with CAKI-1 renal, 104% with A498 renal, 96.2% in the assay with CCRF-CEM leukemia and 99% in the assay on MOLT-4 leukemia.
For `O=C(c1ccc(-c2ccccc2)cc1)c1ccc([N+](=O)[O-])cc1`, the growth in the assay with SK-MEL-2 melanoma is 104%; with EKVX NSCLC, 98%; in the assay on SN12C renal, 104%; with UO-31 renal it was 97.5%; in the assay on TK-10 renal, 124%; in the assay on ACHN renal, 97.5%. Besides, the growth was 88.1% in the assay on CAKI-1 renal, 124% with A498 renal, 89% with CCRF-CEM leukemia and 52.6% in the assay on MOLT-4 leukemia.
`COCCNC(=O)c1ccc(-c2nc3ccc4[nH]ncc4c3c3c2CCCC3)cc1`: the growth in the assay with SK-MEL-2 melanoma is 40.2%; in the assay on EKVX NSCLC it was 45.7%; with SN12C renal, 33%; with UO-31 renal it was 8.86% (active); in the assay with TK-10 renal, 38.9%; in the assay with ACHN renal it was 14.9%. In addition, the growth in the assay on CAKI-1 renal was -4.05% (active); in the assay on A498 renal, -9.26% (active); in the assay on CCRF-CEM leukemia it was 18.1%; with MOLT-4 leukemia it was 17.8%.
On to `O=C(/C=C/c1cn(-c2ccccc2)nc1-c1ccc([N+](=O)[O-])cc1)c1ccc(Cl)cc1`, for which the growth in the assay with SK-MEL-2 melanoma was 96.2%; with EKVX NSCLC, 60.7%; in the assay with SN12C renal, 50.5%; in the assay on UO-31 renal, 41.2%; in the assay with TK-10 renal, 14.1%; in the assay with ACHN renal, 52.3%. The growth in the assay on CAKI-1 renal was 31.9%; with A498 renal, 78.5%; with CCRF-CEM leukemia it was 38%; in the assay with MOLT-4 leukemia, 38%.
On to `O=C(NNc1nccc(Nc2ccc(S(=O)(=O)Nc3ccncc3)cc2)n1)c1ccccc1`, for which the growth is 106% in the assay with SK-MEL-2 melanoma; 104% in the assay on EKVX NSCLC; 107% with SN12C renal; 93.9% in the assay with UO-31 renal; 95.3% in the assay with TK-10 renal; 104% in the assay with ACHN renal. Besides, the growth was 92.8% in the assay on CAKI-1 renal, 103% in the assay with A498 renal, 111% in the assay with CCRF-CEM leukemia and 96.7% with MOLT-4 leukemia.
With `Cc1nn(-c2ccccc2)c(Oc2ccccn2)c1-c1nc2ccccc2s1`, the growth is 99.2% in the assay on SK-MEL-2 melanoma; 90.4% in the assay with EKVX NSCLC; 100% in the assay with SN12C renal; 88.2% with UO-31 renal; 103% in the assay with TK-10 renal; 98.3% in the assay on ACHN renal. The growth was 82.3% in the assay on CAKI-1 renal, 106% in the assay on A498 renal, 102% in the assay on CCRF-CEM leukemia and -49.2% (active) in the assay with MOLT-4 leukemia.
On to `O=C1c2cccnc2C(=O)c2c1c(C(=O)NCCn1ccnc1)c1ccccn21`, for which the growth was 26.6% in the assay on SK-MEL-2 melanoma; 56.9% in the assay with EKVX NSCLC; 4.77% (active) with SN12C renal; 61.3% in the assay with UO-31 renal; 116% with TK-10 renal; 31.5% with ACHN renal. The growth in the assay on CAKI-1 renal was 86.9%; in the assay with A498 renal, 57.3%; in the assay on CCRF-CEM leukemia, 11.8%; in the assay on MOLT-4 leukemia, 1.95% (active).
